# Results as given in PubChem BioAssay.
# Several values for one entry are separate records, joined by “and”; a condition that tells them apart may be missing. Equal values may be shown once. Results filed as inconclusive are left out. Some compounds were tested as several samples or in several runs, with calls that do not always agree. Activity calls are given as the source filed them.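 Rule for the calls, unless noted: active = normalized viability below 100% at a tested concentration; inactive = the rest.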
# Assays:
# [1] = sensitizers of A549 cells to miR-34 induction, primary screen, imaging, A549 dox-inducible miR-34, nuclei and caspase counts (AID 1347080;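 active = compounds whose cell count with miR-34 switched on is under 0.7 times the count with it off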); conditions: A549 miR-34 inducible, Hoechst nuclei count, 48 h
# [2] = inhibitors of Cryptococcus chitosan production, flow cytometry, Cibacron Brilliant Red staining (AID 1347148; call rule not given here;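 note: compound exposure lasted three days at 37 degrees C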); conditions: Cryptococcus neoformans chitosan, stronger effect = lower value; at 10 µM unless noted
# [3] = target: ATP-dependent translocase ABCB1 (Homo sapiens) (UniProt P08183); test: MDR1 (ABCB1) efflux transporter inhibition, cell-based (AID 377; in the data active = fluorescence slope change above about 50%); conditions: MDR1-expressing cells, fluorescent substrate accumulation slope; stronger effect = higher value; concentration not given here
# Chain of ATP-dependent translocase ABCB1 (Homo sapiens) (P08183 whole entry, looked up): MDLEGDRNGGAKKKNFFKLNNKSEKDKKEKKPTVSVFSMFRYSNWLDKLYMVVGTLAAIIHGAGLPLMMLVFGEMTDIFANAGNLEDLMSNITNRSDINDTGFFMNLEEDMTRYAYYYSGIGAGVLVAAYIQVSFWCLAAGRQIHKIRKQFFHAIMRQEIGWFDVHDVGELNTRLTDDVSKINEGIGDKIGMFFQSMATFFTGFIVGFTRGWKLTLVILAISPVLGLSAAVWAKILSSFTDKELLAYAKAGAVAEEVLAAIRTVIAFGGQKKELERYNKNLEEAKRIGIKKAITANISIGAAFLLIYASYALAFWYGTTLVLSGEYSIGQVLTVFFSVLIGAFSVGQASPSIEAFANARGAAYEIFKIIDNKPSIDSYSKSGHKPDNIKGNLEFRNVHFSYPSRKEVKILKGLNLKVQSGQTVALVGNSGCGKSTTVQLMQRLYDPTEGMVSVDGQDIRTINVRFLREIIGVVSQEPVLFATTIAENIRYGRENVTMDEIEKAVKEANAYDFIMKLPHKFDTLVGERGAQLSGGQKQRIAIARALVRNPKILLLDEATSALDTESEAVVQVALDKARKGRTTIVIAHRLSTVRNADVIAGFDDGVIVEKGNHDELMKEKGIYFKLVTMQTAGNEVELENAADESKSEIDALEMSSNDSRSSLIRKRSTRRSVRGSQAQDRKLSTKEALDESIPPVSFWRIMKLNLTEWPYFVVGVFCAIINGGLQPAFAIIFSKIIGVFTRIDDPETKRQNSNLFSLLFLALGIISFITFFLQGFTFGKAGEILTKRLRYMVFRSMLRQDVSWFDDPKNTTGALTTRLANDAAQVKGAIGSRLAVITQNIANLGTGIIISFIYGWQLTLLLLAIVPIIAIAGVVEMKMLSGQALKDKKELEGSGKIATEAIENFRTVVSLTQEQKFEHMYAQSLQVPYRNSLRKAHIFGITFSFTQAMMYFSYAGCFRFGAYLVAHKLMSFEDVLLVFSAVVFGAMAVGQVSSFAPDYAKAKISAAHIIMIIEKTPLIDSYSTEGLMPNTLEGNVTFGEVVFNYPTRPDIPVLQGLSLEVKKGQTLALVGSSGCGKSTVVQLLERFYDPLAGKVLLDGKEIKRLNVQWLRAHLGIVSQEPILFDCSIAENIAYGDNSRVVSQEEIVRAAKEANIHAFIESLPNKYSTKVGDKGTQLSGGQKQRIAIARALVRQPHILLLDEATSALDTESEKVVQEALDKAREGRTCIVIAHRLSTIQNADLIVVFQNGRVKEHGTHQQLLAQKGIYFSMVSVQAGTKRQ
# [4] = ovarian cancer cell viability with rucaparib, profiling panel, oncology-focused library, rucaparib conditional (AID 1508598); conditions: patient-derived ovarian cancer cells, CellTiter-Glo viability, 144 h, stronger effect = lower value
# [5] = survival rescue of mitochondrial mutant cells in low glucose, primary screen, MELAS cybrids, Rieske KO mouse fibroblasts, CellTiter-Glo (AID 1508586;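 active = mean z-score across replicates of 1.96 or higher in either the MELAS or the Rieske mutant cell line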;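 note: z relative to plate mean and SD of compound and empty wells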)
# [6] = viability rescue of complex I mutant cybrids, primary screen, cell-based, galactose medium, ATP luminescence (AID 1645843;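 active = z-score of at least 1.8 in each of two replicates, scored against plate mean and spread of sample wells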;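 note: positive z means more ATP and so rescue of galactose-driven cybrid death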); conditions: complex I mutant cybrid cells, 72 h, stronger effect = higher value
# [7] = stronger effect = lower value, cell number ratio, induced over uninduced
# [8] = measured here: relative caspase fold change +Dox/-Dox
# [9] = measured here: total cells with miR-34 induction, stronger effect = lower value
# [10] = measured here: total cells without miR-34 induction
# [11] = MELAS cybrid survival, CellTiter-Glo 48 h, stronger effect = higher value
# [12] = Rieske KO mouse fibroblast survival, CellTiter-Glo 72 h
structure (smiles),measurement,setting,value
NC(=S)NCCC[C@H](N)C(=O)O,fold change,[1]; [7],0.92 (inactive) and 1.03 (inactive)
same,fold change,[1]; [8],1.34 and 0.799
same,cell count,[1]; [9],5590 and 6220
same,cell count,[1]; [10],6080 and 6060
same,fold fluorescence,[2],2.92 [at 261.4 µM] (inactive)
CCC(C)(C)C(=O)C(=O)N1CCCC[C@H]1C(=O)O[C@H](CCc1ccc(OC)c(OC)c1)c1cccc(N)c1,fold change,[1]; [7],0.702 (inactive)
same,fold change,[1]; [8],0.49
same,cell count,[1]; [9],4270
same,cell count,[1]; [10],6080
COc1ccc(-c2ccc(N)[n+](CCCC(=O)O)n2)cc1,fluorescence slope change,[3],101% (active)
COc1ccc(C2=NC(c3ccc(Cl)cc3)C(c3ccc(Cl)cc3)N2C(=O)N2CCNC(=O)C2)c(OC(C)C)c1 (stereo not given),viability,"[4]; at 0.000305 µM, OCI-C5x cells, with rucaparib 10 µM, 100% = cells with rucaparib alone",120% (inactive)
same,viability,"[4]; at 0.000305 µM, OCI-C5x cells, without rucaparib",129% (inactive)
same,viability,"[4]; at 0.000305 µM, OCI-P5x cells, with rucaparib 20 µM, 100% = cells with rucaparib alone",108% (inactive)
same,viability,"[4]; at 0.000305 µM, OCI-P5x cells, without rucaparib",104% (inactive)
same,viability,"[4]; at 0.00122 µM, OCI-C5x cells, with rucaparib 10 µM, 100% = cells with rucaparib alone",116% (inactive)
same,viability,"[4]; at 0.00122 µM, OCI-C5x cells, without rucaparib",136% (inactive)
same,viability,"[4]; at 0.00122 µM, OCI-P5x cells, with rucaparib 20 µM, 100% = cells with rucaparib alone",104% (inactive)
same,viability,"[4]; at 0.00122 µM, OCI-P5x cells, without rucaparib",93.6% (active)
same,viability,"[4]; at 0.00488 µM, OCI-C5x cells, with rucaparib 10 µM, 100% = cells with rucaparib alone",112% (inactive)
same,viability,"[4]; at 0.00488 µM, OCI-C5x cells, without rucaparib",124% (inactive)
same,viability,"[4]; at 0.00488 µM, OCI-P5x cells, with rucaparib 20 µM, 100% = cells with rucaparib alone",96.2% (active)
same,viability,"[4]; at 0.00488 µM, OCI-P5x cells, without rucaparib",91.7% (active)
same,viability,"[4]; at 0.0195 µM, OCI-C5x cells, with rucaparib 10 µM, 100% = cells with rucaparib alone",110% (inactive)
same,viability,"[4]; at 0.0195 µM, OCI-C5x cells, without rucaparib",128% (inactive)
same,viability,"[4]; at 0.0195 µM, OCI-P5x cells, with rucaparib 20 µM, 100% = cells with rucaparib alone",97% (active)
same,viability,"[4]; at 0.0195 µM, OCI-P5x cells, without rucaparib",93.4% (active)
same,viability,"[4]; at 0.0781 µM, OCI-C5x cells, with rucaparib 10 µM, 100% = cells with rucaparib alone",108% (inactive)
same,viability,"[4]; at 0.0781 µM, OCI-C5x cells, without rucaparib",124% (inactive)
same,viability,"[4]; at 0.0781 µM, OCI-P5x cells, with rucaparib 20 µM, 100% = cells with rucaparib alone",102% (inactive)
same,viability,"[4]; at 0.0781 µM, OCI-P5x cells, without rucaparib",95.5% (active)
same,viability,"[4]; at 0.313 µM, OCI-C5x cells, with rucaparib 10 µM, 100% = cells with rucaparib alone",113% (inactive)
same,viability,"[4]; at 0.313 µM, OCI-C5x cells, without rucaparib",115% (inactive)
same,viability,"[4]; at 0.313 µM, OCI-P5x cells, with rucaparib 20 µM, 100% = cells with rucaparib alone",97.6% (active)
same,viability,"[4]; at 0.313 µM, OCI-P5x cells, without rucaparib",86.9% (active)
same,viability,"[4]; at 1.25 µM, OCI-C5x cells, with rucaparib 10 µM, 100% = cells with rucaparib alone",103% (inactive)
same,viability,"[4]; at 1.25 µM, OCI-C5x cells, without rucaparib",111% (inactive)
same,viability,"[4]; at 1.25 µM, OCI-P5x cells, with rucaparib 20 µM, 100% = cells with rucaparib alone",91.3% (active)
same,viability,"[4]; at 1.25 µM, OCI-P5x cells, without rucaparib",89.1% (active)
same,viability,"[4]; at 5 µM, OCI-C5x cells, with rucaparib 10 µM, 100% = cells with rucaparib alone",109% (inactive)
same,viability,"[4]; at 5 µM, OCI-C5x cells, without rucaparib",104% (inactive)
same,viability,"[4]; at 5 µM, OCI-P5x cells, with rucaparib 20 µM, 100% = cells with rucaparib alone",82.1% (active)
same,viability,"[4]; at 5 µM, OCI-P5x cells, without rucaparib",90.4% (active)
CCOC(=O)C(CCc1ccccc1)NC1CCc2ccccc2N(CC(=O)O)C1=O (stereo not given),fold change,[1]; [7],0.901 (inactive) and 0.923 (inactive) and 1.08 (inactive)
same,fold change,[1]; [8],1.61 and 0.619 and 0.514
same,cell count,[1]; [9],9200 and 8490 and 8200
same,cell count,[1]; [10],10200 and 9200 and 7620
same,z-score,[5]; [11],0.349 (inactive) and -0.387 (inactive)
same,z-score,[5]; [12],-0.629 and -0.0664
same,z-score,[6],0.855 (inactive) and 0.665 (inactive)
CC1c2cccc(O)c2C(O)=C2C(=O)[C@]3(O)C(O)=C(C(N)=O)C(=O)C(N(C)C)[C@@H]3C(O)[C@@H]21 (stereo not given in full),fold change,[1]; [7],0.722 (inactive) and 0.743 (inactive) and 0.957 (inactive)
same,fold change,[1]; [8],1.04 and 0.719 and 0.385
same,cell count,[1]; [9],5360 and 5020 and 8780
same,cell count,[1]; [10],7420 and 6760 and 9180
same,z-score,[5]; [11],4.12 (active) and 3.16 (active) and -0.469 (inactive)
same,z-score,[5]; [12],5.71 and 4.93 and -0.551
